Reference: PubChem BioAssay (NCI)
Where “and” joins values, the source holds several entries; their conditions need not be identical. Equal values may be shown once. About 83,000 compounds went through this panel and 20% of them were active in at least one assay; those are over-represented in the sample as a whole.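 Negative percent growth values reflect cell death: -40 means 40% of the cells present at the start died, and -100 means all died.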 Calls of active or inactive are those of the source. How the source made its calls: active means growth percent below 10; inactive means the rest.

System: HL-60(TB) leukemia
Test: NCI-60 one-dose screen, 48 h (100 = growth as untreated, 0 = no growth, -100 = all killed)
Conditions: 10 µM unless noted

Q: `O=C(NNc1ccccc1)c1ccccc1` was tested. Which growth did it give?
A: Its growth is 7.78% (active) and -1.5% (active).

Q: Which growth does the source give for `O=C(COc1ccc(/C=C2\Oc3ccccc3C2=O)cc1)Nc1nc2c(s1)CCCC2` here?
A: The growth was -72.2% (active).

Q: For `Cc1nc(NC(=O)N2CCC[C@H]2C(N)=O)sc1-c1ccnc(C(C)(C)C(F)(F)F)c1`, which growth is on record?
A: Its growth is 24% (inactive).

Q: `CCOC(=O)c1[nH]c(C)c(C(=O)OCc2ccccc2C#N)c1C` was tested. Which growth did it give?
A: Its growth is 86.6% (inactive).

Q: `N#Cc1nc(-c2ccccc2)oc1S(=O)(=O)N1CCOCC1` was tested. Which growth did it give?
A: Its growth is 5.5% (active).

Q: `Nc1nc2c(c3ncccc13)C(c1ccc(Cl)c(Cl)c1)Cc1ncccc1-2` (centres undefined) was tested. Which growth did it give?
A: The growth was -7.14% (active).

Q: Which growth does the source give for `CSc1nc(N)c(CNC(C)c2ccccc2)c(=O)n1C` (centres undefined) here?
A: Its growth is 81.1% (inactive).

Q: How did the growth turn out when `O=C(/C=C/c1ccc[nH]1)c1ccc(-n2ccc(C(F)(F)F)n2)cc1` was run?
A: The growth was -18.4% (active).

Q: Which growth does the source give for `CC(CCC#N)(CCC#N)C(=O)c1ccccc1` here?
A: The growth was 88.7% (inactive).

Q: Which growth does the source give for `COc1ccc2sc3cccc(NCCN(C)C)c3c(=O)c2c1` here?
A: The growth was -49.5% (active).

Q: How did the growth turn out when `CCN(CC)CCOc1ccc(-c2c(-c3ccccc3)c(=O)oc3ccccc23)cc1` was run?
A: Its growth is 107% (inactive).

Q: Which growth does the source give for `COC(=O)c1ccccc1Cl` here?
A: Its growth is 97.3% (inactive).

Q: How did the growth turn out when `COc1ccc(C2C(C#N)=C(N)Oc3n[nH]c(-c4cccs4)c32)cc1I` (centres undefined) was run?
A: The growth was 54.2% (inactive).

Q: `COC(=O)C(CSC(c1ccccc1)(c1ccccc1)c1ccccc1)NC(=O)C(CC(N)=O)NC(=O)OCc1ccccc1` (centres undefined) was tested. Which growth did it give?
A: The growth was -7.75% (active).

Q: Which growth does the source give for `CCN1CCN(c2cc(C)nc(N(CCCNc3ccnc4cc(Cl)ccc34)Cc3cccs3)n2)CC1` here?
A: The growth was -50.3% (active).

Q: With `CCOC(=O)c1c2ncccc2n2c(=O)n(-c3ccccc3C)nnc12` as the molecule, how does the growth read?
A: The growth was 56.9% (inactive).

Q: `NC1CCC(Nc2nc(NCc3ccc(-c4cccs4)nc3)c3ncn(C4CCCC4)c3n2)CC1` (centres undefined) was tested. Which growth did it give?
A: The growth was -29.7% (active).

Q: With `CCN(CC)CCNC(=O)c1c(C)[nH]c(/C=C2\C(=O)Nc3cc(NC(=O)NC(=O)c4ccc(OC)cc4F)ccc32)c1C` as the molecule, how does the growth read?
A: Its growth is 95.9% (inactive).

Q: How did the growth turn out when `O=C(/C=C\c1ccnc2ccccc12)c1ccc([N+](=O)[O-])cc1` was run?
A: The growth was 47.1% (inactive) and 30.4% (inactive).

Q: With `C=CCNc1nnc(C)s1` as the molecule, how does the growth read?
A: Its growth is 139% (inactive).

Q: `O=C(NCc1cccc(C(F)(F)F)c1)[C@H](CCC(=O)N1CCN(C2CCCCC2)CC1)N1C(=O)[C@@H](N2C(=O)OC[C@@H]2c2ccccc2)[C@H]1/C(Cl)=C/c1ccccc1` was tested. Which growth did it give?
A: Its growth is 5.62% (active).

Q: For `CN(C)c1ccc(-c2cc(-c3cccc(NS(C)(=O)=O)c3)nc(N)c2C#N)cc1`, which growth is on record?
A: Its growth is 2.91% (active).

Q: How did the growth turn out when `CN1CCC(c2ccccc2)(c2ccccc2)C(=O)C1` was run?
A: Its growth is 90.8% (inactive).

Q: `O=C1c2ccccc2C(=O)c2c1ccc1[nH]c(CCl)nc21` was tested. Which growth did it give?
A: Its growth is -37.4% (active).

Q: For `O=c1[nH]ncc(Br)c1Br`, which growth is on record?
A: Its growth is 65.5% (inactive).

Q: For `COc1ccc(-c2cc(-c3ccc(Cl)cc3)nc(SCCCCCCC(=O)NO)n2)cc1OC`, which growth is on record?
A: The growth was 19% (inactive).

Q: Which growth does the source give for `CCCCn1c(=O)[nH]c(N)c(C(c2ccc(Cl)cc2)c2c(N)[nH]c(=O)n(CCCC)c2=O)c1=O` here?
A: The growth was 13.2% (inactive).

Q: `COc1ccc2nc(NCCCNCCO)c3sc4ccc(F)cc4c(=O)c3c2c1` was tested. Which growth did it give?
A: The growth was 25% (inactive).

Q: How did the growth turn out when `COc1ccc(OC)c(NC(=O)c2cc(S(=O)(=O)N3CCc4ccccc43)ccc2OC)c1` was run?
A: Its growth is 107% (inactive).

Q: With `C=CCOc1ccc2c(c1)CC=C1[C@@H]2CC[C@]2(C)C(=O)/C(=N/O)C[C@@H]12` as the molecule, how does the growth read?
A: Its growth is 22.7% (inactive).

Q: `COc1ccc(C(=O)c2cc3c(N)c(C(=O)Nc4cccc(Cl)c4C)sc3nc2C)cc1` was tested. Which growth did it give?
A: The growth was -60.6% (active).

Q: `Cc1nc(N2CCOCC2)sc1S(N)(=O)=O` was tested. Which growth did it give?
A: Its growth is 97.4% (inactive).

Q: Which growth does the source give for `Cc1ccc(NCSc2ccc(Cl)cc2)cc1` here?
A: Its growth is 3% (active) and 22.5% (inactive).

Q: Which growth does the source give for `CSc1ccc(C(=O)C[n+]2cccc(C)c2)cc1` here?
A: The growth was 102% (inactive).

Q: Which growth does the source give for `O=c1[nH]cnc2c1ncn2C1OC(CO)C(O)C1O` (centres undefined) here?
A: Its growth is 97.1% (inactive) and 89.3% (inactive) and 101% (inactive).

Q: How did the growth turn out when `O=S(=O)(NCCNc1cc(-c2cn(-c3ccccc3)nc2-c2cccc(O)c2)ccn1)c1cccc(F)c1` was run?
A: Its growth is 27.4% (inactive).

Q: For `C=C(C)[C@@H]1CC[C@]2(C(=O)OC)CC[C@]3(C)[C@H](CC[C@@H]4[C@@]5(C)C/C(=C/c6ccc(OC)cc6)C(=O)C(C)(C)[C@@H]5CC[C@]43C)[C@@H]12`, which growth is on record?
A: Its growth is 87.6% (inactive).

Q: How did the growth turn out when `O=C(O)CCCCc1ccc([N+](=O)[O-])cc1` was run?
A: Its growth is 74.8% (inactive) and 93.9% (inactive).

Q: With `Cc1ccc(-c2cn(C/C=C3\C=CN(S(=O)(=O)c4ccccc4)CC3)nn2)cc1` as the molecule, how does the growth read?
A: The growth was 105% (inactive).
